Composite z-score and z-score data for 5 molecules are collected here from PubChem BioAssay.

Test [1] relates to PRMT1 (protein arginine N-methyltransferase 1). Kind of test: small molecules binding arginine methyltransferase PRMT1 – biochemical, small-molecule microarray, 635 nm fluorescence, primary screen (AID 1088).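 Also: binding of Prmt1 protein to compounds spotted on small-molecule microarray slides.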 Particulars: higher = more signal.
Test [2] can be described thus: growth effects on S. cerevisiae YJM789 – YJM789 clinical isolate, OD600, 24 h, basal, primary screen (AID 1089).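 Also: growth of clinical yeast isolate S. cerevisiae YJM 789 seeded 1000 cells per well; test concentration not given here.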 Particulars: higher = more signal, called active from +8 up or from −8 down.
Test [3] in a line: S. pombe growth modifiers, basal conditions – strain 972, OD600, 24 h, no modulator, primary screen (AID 1090).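 Also: basal condition with compound alone and no growth modifier present; test concentration not given here.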 To be noted: S. pombe 972 growth, higher = more signal, called active from +8 up or from −8 down.
The nature of test [4]: budding yeast growth modifiers under rapamycin – strain BY4716, OD600, 96 h, primary screen (AID 1091). Also: test concentration not given here. To be noted: S. cerevisiae BY4716 + rapamycin, higher = more signal, called active from +8 up or from −8 down.
For test [5], the target named is Torsin-1A-interacting protein 2 (Homo sapiens) (UniProt Q8NFQ8). Kind of test: small molecules binding lysate-expressed LULL1 – cell lysate, human LULL1 lysate, 635/667 nm fluorescence, primary screen (AID 1092).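 Also: probe is lysate of COS7 cells overexpressing human LULL1; score merges per-feature 667 nm fluorescence with signal-to-noise.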 Particulars: small-molecule microarray, hLULL1 lysate binding, 635 nm fluorescence; higher = more signal.
Test [6] is described as follows: optical density change of DRC41 E. coli – strain DRC41, OD650, 24 h, E. coli filamentation project, primary screen (AID 1093).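 Also: MC1000 strain lacking acrAB efflux and sulA so SOS filamentation is blocked; test concentration not given here.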 To be noted: E. coli DRC41 growth, higher = more signal, called active from +8 up or from −8 down.
The nature of test [7]: probe aLefty2 binding to arrayed compounds – biochemical, biotinylated probe, 635/667 nm fluorescence, primary screen (AID 1094).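 Also: score merges spot fluorescence near 667 nm with spot signal-to-noise ratio.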 To be noted: small-molecule microarray, higher = more signal.
Test [8] concerns Noggin (protein binding on small-molecule microarray). Description: small molecules binding Noggin protein – biochemical, 635/667 nm fluorescence, primary screen (AID 1095).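 Also: score merges 667 nm feature fluorescence with signal to noise over triplicate slides.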 To be noted: 635 nm fluorescence, higher = more signal.
Test [9] addresses Neurogenic locus notch homolog protein 3 (Homo sapiens) (UniProt Q9UM47). Kind of test: small molecules binding NOTCH3 protein – biochemical, 635/667 nm fluorescence, primary screen (AID 1096). To be noted: small-molecule microarray, 635 nm fluorescence, higher = more signal.
Test [10] can be described thus: probe aEGFR binding to arrayed compounds – biochemical, biotinylated probe, 635/667 nm fluorescence, primary screen (AID 1097).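 Also: probe is a biotinylated anti-EGFR antibody binding compounds printed on slides; score combines fluorescence near 667 nm and signal to noise of each spot.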 To be noted: small-molecule microarray, higher = more signal.
Test [11] has as its system Plasmodium falciparum Sir2 (PF13_0152, Sir2A). Description: Plasmodium falciparum Sir2A binding compounds – biochemical, small-molecule microarray, 635 nm fluorescence, primary screen (AID 1098).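 Also: score merges spot fluorescence intensity with its signal-to-noise ratio.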 To be noted: fluorescence 635 nm, higher = more signal.
A short description of test [12]: probe aDKK1 binding to arrayed compounds – biochemical, biotinylated probe, 635/667 nm fluorescence, primary screen (AID 1099).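 Also: score merges 667nm spot fluorescence with signal to noise across triplicate slides; reference of the scale not given here.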 Particulars: small-molecule microarray, higher = more signal.
Test [13] can be described thus: probe aCHRDL2 binding to arrayed compounds – biochemical, biotinylated probe, 635/667 nm fluorescence, primary screen (AID 1100). Particulars: small-molecule microarray, higher = more signal.
Test [14] in a line: change in splice reporter luminescence, either direction, cell-based, HEK293, spliceosome inhibition project, primary screen (AID 1101).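 Also: HEK293 cells carrying a splicing-competent luciferase reporter gene; test concentration not given here.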 Particulars: HEK293 splicing luciferase reporter, 24 h, higher = more signal, called active from +8 up or from −8 down. (A reporter such as luciferase makes a cellular process visible.)
Test [15] addresses Fibroblast growth factor 10 (Homo sapiens) (UniProt O15520). Description: compounds binding fibroblast growth factor 10 – biochemical, small-molecule microarray, 635 nm fluorescence, primary screen (AID 1102). To be noted: FGF10 binding, fluorescence 635 nm, higher = more signal.
For test [16], the system named is glycogen synthase kinase-3 (GSK3A per assay name; protocol says GSK3B). Kind of test: compounds binding glycogen synthase kinase-3 – biochemical, small-molecule microarray, 635 nm fluorescence, GSK3A, primary screen (AID 1103). Also: the record names both GSK3A and GSK3B. To be noted: fluorescence 635 nm, higher = more signal.
The target in test [17] is Epidermal growth factor receptor (Homo sapiens) (UniProt P00533). Kind of test: compounds binding epidermal growth factor receptor – biochemical, small-molecule microarray, 635 nm fluorescence, primary screen (AID 1104).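 Also: score merges 667 nm emission intensity with spot signal to noise over triplicate slides.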 To be noted: EGFR binding, higher = more signal.
For test [18], the target named is Follistatin-related protein 3 (Homo sapiens) (UniProt O95633). Kind of test: compounds binding follistatin-related protein 3 – biochemical, small-molecule microarray, 635 nm fluorescence, primary screen (AID 1105).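 Also: score merges emission near 667 nm and signal to noise per printed spot across three slides.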 Particulars: FSTL3 binding, higher = more signal.
Test [19] concerns the target Dickkopf-related protein 1 (Homo sapiens) (UniProt O94907). Kind of test: small molecules binding DKK1 protein – biochemical, small-molecule microarray, 635 nm fluorescence scan, primary screen (AID 1106).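 Also: score merges emission near 667 nm with signal to noise over three replicate slides.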 Particulars: higher = more signal.
In test [20] the test system is Inhibin beta A chain (activin A). Description: small molecules binding activin A – biochemical, small-molecule microarray, 635 nm fluorescence scan, primary screen (AID 1107).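 Also: mouse activin A protein probed at 4.33 µg/mL on printed slides; score merges bound-protein fluorescence near 667 nm with spot signal-to-noise.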 To be noted: INHBA, higher = more signal.

The source made the active and inactive calls.

Fibroblast growth factor 10 (Homo sapiens), sequence (O15520 whole entry, looked up): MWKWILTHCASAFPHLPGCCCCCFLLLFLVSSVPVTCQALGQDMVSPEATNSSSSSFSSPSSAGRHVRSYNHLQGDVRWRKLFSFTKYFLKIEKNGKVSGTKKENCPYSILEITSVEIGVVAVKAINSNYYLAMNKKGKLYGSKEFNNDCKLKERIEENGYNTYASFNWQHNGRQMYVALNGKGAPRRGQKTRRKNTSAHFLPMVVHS
Dickkopf-related protein 1 (Homo sapiens), sequence (O94907 whole entry, looked up): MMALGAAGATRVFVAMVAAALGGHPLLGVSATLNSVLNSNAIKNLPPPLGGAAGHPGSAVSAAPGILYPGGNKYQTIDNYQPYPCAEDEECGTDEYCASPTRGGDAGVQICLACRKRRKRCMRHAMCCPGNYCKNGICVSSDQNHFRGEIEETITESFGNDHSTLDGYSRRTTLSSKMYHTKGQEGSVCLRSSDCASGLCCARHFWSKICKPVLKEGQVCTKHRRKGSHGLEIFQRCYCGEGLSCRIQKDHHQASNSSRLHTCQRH
Neurogenic locus notch homolog protein 3 (Homo sapiens), sequence (Q9UM47 whole entry, looked up): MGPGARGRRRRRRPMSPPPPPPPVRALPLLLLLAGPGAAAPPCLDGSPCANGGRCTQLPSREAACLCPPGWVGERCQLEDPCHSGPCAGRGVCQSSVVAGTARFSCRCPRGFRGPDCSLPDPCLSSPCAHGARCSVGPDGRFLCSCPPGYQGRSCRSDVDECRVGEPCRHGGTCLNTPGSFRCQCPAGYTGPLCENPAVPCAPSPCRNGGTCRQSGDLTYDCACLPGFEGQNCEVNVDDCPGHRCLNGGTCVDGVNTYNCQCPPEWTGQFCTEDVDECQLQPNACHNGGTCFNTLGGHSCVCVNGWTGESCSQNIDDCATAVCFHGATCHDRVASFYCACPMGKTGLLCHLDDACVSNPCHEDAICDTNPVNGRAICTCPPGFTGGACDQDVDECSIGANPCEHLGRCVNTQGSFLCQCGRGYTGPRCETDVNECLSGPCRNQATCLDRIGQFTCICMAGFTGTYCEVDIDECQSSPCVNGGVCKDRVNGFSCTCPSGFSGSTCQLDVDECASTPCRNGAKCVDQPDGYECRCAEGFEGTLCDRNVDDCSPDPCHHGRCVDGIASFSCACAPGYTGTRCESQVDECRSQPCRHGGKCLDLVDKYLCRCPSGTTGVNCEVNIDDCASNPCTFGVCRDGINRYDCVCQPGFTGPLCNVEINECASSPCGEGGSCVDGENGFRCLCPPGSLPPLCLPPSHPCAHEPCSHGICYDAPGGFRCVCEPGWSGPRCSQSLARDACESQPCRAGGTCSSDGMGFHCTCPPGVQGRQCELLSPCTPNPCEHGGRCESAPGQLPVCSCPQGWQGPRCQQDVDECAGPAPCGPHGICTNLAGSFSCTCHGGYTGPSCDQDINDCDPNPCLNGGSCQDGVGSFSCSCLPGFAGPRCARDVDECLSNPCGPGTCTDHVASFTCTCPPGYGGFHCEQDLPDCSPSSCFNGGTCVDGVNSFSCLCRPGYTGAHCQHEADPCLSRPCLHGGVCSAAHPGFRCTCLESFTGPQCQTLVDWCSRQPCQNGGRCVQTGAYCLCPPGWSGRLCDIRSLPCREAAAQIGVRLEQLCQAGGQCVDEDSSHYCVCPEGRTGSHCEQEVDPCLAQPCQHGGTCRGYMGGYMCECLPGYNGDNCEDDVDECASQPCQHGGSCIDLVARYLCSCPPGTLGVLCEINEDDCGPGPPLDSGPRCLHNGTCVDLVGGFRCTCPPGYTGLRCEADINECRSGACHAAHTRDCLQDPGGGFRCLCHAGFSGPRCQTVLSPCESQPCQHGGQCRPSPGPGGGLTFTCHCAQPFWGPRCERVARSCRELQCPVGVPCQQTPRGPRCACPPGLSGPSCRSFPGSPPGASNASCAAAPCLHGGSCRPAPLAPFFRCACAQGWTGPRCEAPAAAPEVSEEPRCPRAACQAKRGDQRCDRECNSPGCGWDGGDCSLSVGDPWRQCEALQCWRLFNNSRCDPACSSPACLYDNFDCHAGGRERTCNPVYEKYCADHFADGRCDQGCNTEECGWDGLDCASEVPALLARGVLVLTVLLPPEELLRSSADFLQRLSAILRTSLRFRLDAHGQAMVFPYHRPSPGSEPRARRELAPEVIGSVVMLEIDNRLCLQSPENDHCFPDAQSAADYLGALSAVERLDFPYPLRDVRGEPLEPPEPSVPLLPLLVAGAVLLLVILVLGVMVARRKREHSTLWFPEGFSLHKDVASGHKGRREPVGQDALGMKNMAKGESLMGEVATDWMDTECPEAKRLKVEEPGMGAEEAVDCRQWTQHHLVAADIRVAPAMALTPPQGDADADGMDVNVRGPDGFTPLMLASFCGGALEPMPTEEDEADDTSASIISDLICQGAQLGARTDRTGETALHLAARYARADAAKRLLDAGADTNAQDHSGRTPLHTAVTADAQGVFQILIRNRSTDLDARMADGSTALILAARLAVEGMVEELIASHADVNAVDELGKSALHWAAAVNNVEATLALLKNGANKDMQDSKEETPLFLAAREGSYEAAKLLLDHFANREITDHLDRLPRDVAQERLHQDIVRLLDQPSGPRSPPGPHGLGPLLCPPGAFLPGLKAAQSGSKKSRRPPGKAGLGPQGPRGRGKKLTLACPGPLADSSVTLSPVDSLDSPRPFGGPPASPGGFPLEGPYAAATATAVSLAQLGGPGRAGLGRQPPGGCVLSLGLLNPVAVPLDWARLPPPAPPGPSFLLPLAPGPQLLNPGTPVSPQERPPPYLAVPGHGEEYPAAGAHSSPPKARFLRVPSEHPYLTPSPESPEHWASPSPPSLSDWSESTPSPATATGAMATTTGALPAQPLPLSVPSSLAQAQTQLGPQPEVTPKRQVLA
Epidermal growth factor receptor (Homo sapiens), sequence (P00533 whole entry, looked up): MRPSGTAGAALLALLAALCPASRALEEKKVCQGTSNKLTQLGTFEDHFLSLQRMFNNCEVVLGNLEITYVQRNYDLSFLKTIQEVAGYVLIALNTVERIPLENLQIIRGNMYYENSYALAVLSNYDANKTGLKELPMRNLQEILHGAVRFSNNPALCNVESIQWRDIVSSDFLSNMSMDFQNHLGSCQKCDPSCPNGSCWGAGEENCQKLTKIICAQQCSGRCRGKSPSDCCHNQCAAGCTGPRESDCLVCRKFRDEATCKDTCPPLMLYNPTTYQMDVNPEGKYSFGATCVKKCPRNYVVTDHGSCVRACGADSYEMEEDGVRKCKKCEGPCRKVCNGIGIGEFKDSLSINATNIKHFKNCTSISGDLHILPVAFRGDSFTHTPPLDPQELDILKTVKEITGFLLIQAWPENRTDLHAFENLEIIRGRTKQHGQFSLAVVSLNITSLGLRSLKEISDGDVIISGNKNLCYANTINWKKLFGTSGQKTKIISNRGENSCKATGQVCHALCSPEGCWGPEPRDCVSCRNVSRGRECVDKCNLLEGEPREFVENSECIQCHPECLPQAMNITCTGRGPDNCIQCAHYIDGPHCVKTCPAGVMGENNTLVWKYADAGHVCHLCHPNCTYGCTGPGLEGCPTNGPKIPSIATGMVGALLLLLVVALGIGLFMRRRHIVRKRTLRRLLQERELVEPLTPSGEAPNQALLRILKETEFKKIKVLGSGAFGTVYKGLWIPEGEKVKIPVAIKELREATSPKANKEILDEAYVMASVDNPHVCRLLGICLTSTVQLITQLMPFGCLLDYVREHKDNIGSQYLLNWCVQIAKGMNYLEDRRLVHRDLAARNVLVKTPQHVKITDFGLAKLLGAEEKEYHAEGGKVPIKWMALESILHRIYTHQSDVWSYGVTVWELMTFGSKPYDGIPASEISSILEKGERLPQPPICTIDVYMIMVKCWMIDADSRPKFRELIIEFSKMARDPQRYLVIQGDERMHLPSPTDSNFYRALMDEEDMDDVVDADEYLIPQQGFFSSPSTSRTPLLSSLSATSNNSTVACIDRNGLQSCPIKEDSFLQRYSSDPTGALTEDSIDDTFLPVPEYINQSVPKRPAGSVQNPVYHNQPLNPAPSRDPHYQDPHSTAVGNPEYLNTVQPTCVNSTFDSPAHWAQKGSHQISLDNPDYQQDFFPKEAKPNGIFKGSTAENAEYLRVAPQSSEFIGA
Follistatin-related protein 3 (Homo sapiens), sequence (O95633 whole entry, looked up): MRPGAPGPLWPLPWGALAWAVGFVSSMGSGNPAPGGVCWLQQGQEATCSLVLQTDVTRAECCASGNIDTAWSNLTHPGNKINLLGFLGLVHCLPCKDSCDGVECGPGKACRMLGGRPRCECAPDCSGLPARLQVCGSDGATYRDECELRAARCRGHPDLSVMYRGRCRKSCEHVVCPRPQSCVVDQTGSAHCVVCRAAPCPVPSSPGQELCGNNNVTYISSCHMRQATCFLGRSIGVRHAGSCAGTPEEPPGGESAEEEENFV
Torsin-1A-interacting protein 2 (Homo sapiens), sequence (Q8NFQ8 whole entry, looked up): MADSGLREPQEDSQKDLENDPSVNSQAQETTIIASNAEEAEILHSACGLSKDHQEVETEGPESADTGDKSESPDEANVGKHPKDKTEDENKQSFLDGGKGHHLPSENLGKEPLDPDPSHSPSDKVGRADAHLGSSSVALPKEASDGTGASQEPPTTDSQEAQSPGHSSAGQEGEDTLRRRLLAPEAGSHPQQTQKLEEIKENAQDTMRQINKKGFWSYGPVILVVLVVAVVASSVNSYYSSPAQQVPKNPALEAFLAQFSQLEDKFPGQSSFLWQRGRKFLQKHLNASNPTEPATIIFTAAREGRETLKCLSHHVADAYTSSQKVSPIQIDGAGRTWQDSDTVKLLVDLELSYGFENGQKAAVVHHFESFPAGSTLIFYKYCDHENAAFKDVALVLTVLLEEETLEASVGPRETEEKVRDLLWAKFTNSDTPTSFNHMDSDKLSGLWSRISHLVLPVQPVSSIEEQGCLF

As to `C=C(COC)C(=O)CC[C@@H](OC(C)=O)c1cccc(OCCO)c1`, the composite z-score in test [1] was -0.352; in test [5], -0.329; in test [7], -0.116; in test [8], -0.0606; in test [9] it was -0.132; in [10] it was -0.211. Moreover, the composite z-score in test [11] was 0.114; in [12], -0.0524; in test [13], 0.225; in test [15], 1.38; in test [16], -0.911; in test [17], -0.934. Further, the composite z-score in test [18] is -0.303; in [19], 0.227; in test [20], 1.01. Further, the z-score in test [2] is 1.01 (inactive); in [3], -0.953 (inactive); in [4] it was 0.962 (inactive); in [6] it was 0.302 (inactive); in test [14], 1.32 (inactive).

On to `COc1ccc(C#Cc2ccc3c(c2)[C@]2(C(=O)N3)[C@H](c3ccc(O)cc3)N3[C@H](c4ccccc4)[C@H](c4ccccc4)OC(=O)[C@H]3[C@@H]2C(=O)Nc2nc3ccccc3s2)cc1`, for which the composite z-score worked out at 1.55 in test [1]; 3.07 in test [5]; 0.334 in test [7]; 0.46 in test [8]; 1.05 in test [9]; 0.484 in test [10]. The composite z-score in test [11] worked out at 1.48; in test [12], 0.223; in test [13], 0.342; in test [15] it was 1.28; in [16], 1.31; in test [17], 0.45. The composite z-score in [18] was 1.2; in [19] it was 0.775; in test [20] it was -0.604. In addition, the z-score is 1.51 (inactive) in test [2]; -0.924 (inactive) in test [3]; -0.221 (inactive) in [4]; 1.92 (inactive) in [6]; -0.793 (inactive) in test [14].

`CC(C)C(CO)N1C(=O)[C@@H]2C3C(=O)OCCC/C=C\[C@H]3OC23C=CCN(c2ccc4ccccc4c2)C(=O)[C@@H]13` (stereo not given in full): the composite z-score in test [1] was -0.403; in test [5], 1.34; in [7] it was -0.0928; in test [8], -0.469; in test [9], 0.121; in test [10], -0.203. The composite z-score is 0.552 in test [11]; -0.167 in [12]; 0.375 in test [13]; 0.0329 in [15]; -1.01 in test [16]; -1.2 in test [17]. The composite z-score in [18] was -0.602; in test [19], -0.4; in test [20], 0.791. Besides, the z-score in test [2] was -0.25 (inactive); in [3], -1.45 (inactive); in test [4], -0.0641 (inactive); in [6], -0.395 (inactive); in test [14], -0.298 (inactive).

With `C#CCN([C@@H](Cc1ccccc1)C(=O)OC)[C@@H](/C=C/C1CC1)[C@H](O)Cc1ccccc1`, the composite z-score in test [1] was -0.59; in test [5] it was 0.209; in [7], -0.0051; in [8], 0.0503; in test [9], -0.525; in test [10], -0.307. The composite z-score was -0.437 in [11]; -0.575 in test [12]; 0.37 in test [13]; -0.496 in test [15]; -0.489 in test [16]; -0.473 in test [17]. Moreover, the composite z-score in test [18] was -0.494; in test [19], -0.185; in test [20], 1.49. Moreover, the z-score in test [2] was -0.464 (inactive); in test [3] it was -1.22 (inactive); in test [4], -0.0898 (inactive); in test [6] it was -0.807 (inactive); in test [14] it was 0.414 (inactive).

Take `C[C@@H]1NC(=O)[C@@H](Cc2ccccc2)NC(=O)[C@@]23C(=O)N[C@@H](Cc4ccccc4)C2[C@H](C)[C@@]2(C)O[C@H]2C3/C=C/C/C=C\CNC1=O` (stereo not given in full): the composite z-score is -1.06 in [1]; 2.84 in [5]; -0.218 in test [7]; 0.972 in test [8]; 0.354 in test [9]; -0.168 in [10]. For the same molecule, the composite z-score in [11] was 1.02; in test [12] it was -0.259; in test [13], -0.17; in test [15], -0.2; in test [16] it was -0.769; in [17], -0.318. For the same molecule, the figures for the composite z-score in test [18], in [19] and in test [20] were 0.119, 0.0252 and 1.16, respectively. The z-score is 0.378 (inactive) in [2]; 0.573 (inactive) in [3]; 0.783 (inactive) in test [4]; -1.02 (inactive) in test [6]; 0.138 (inactive) in test [14].
